Measurements taken from PubChem BioAssay (NCI).
Compounds without any hit were thinned out: in the full panel of roughly 83,000, 20% have a hit.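 Each cell line was grown in a 96-well plate and treated with one concentration of compound for 48 hours. Values below 10 were considered active.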 Activity calls are given as the source filed them.

How the values were obtained:
Assay in all cases: NCI-60 one-dose screen, 48 h (100 = growth as untreated, 0 = no growth, -100 = all killed)
Details in all cases: 10 µM unless noted
[1] = system: HCT-15 colon
[2] = system: HT29 colon
[3] = system: SNB-75 CNS
[4] = system: SNB-19 CNS
[5] = system: U251 CNS
[6] = system: PC-3 prostate
[7] = system: SK-MEL-5 melanoma
[8] = system: UACC-62 melanoma
[9] = system: LOX IMVI melanoma
[10] = system: SK-MEL-2 melanoma
[11] = system: EKVX NSCLC
[12] = system: SN12C renal
[13] = system: UO-31 renal
[14] = system: TK-10 renal
[15] = system: ACHN renal
[16] = system: CAKI-1 renal
[17] = system: A498 renal
[18] = system: CCRF-CEM leukemia
[19] = system: MOLT-4 leukemia

Measured: growth

CCN(CC)CCCC(C)Nc1cnc(C(=O)Nc2cc(C)cc3cccnc23)cn1 (configuration not stated)
inactive: [1] 59.9% | [2] 37.3% | [3] 78.3% | [4] 89.2% | [5] 78.4% | [6] 83.1% | [7] 83.1% | [8] 98.6% | [9] 87% | [10] 104% | [11] 77.8% | [12] 77.9% | [13] 63.3% | [14] 86.9% | [15] 77.9% | [16] 93.4% | [17] 70.3% | [18] 54.2% | [19] 46.5%

COc1cc2nccc(Oc3ccc(NC(=O)C4(C(=O)Nc5c(F)cc(F)cc5F)CC4)cc3)c2cc1Oc1ccc(N)cn1
active: [17] -6.52%
inactive: [1] 45.5% | [2] 34.8% | [3] 21.7% | [4] 78.7% | [5] 67.3% | [6] 51.5% | [7] 29% | [8] 24.4% | [9] 49.4% | [10] 81.5% | [11] 45.2% | [12] 30.6% | [13] 45.3% | [14] 84.5% | [15] 50.9% | [16] 65.6% | [18] 70.9% | [19] 38.5%

COc1cc2nccc(Oc3ccc(NC(=O)C4(C(=O)Nc5ccc(F)cc5)CC4)cc3)c2cc1OC(=O)c1ccc(N)cc1
inactive: [1] 25.9% | [4] 37.6% | [6] 25.4% | [7] 34% | [8] 40.1% | [10] 31.3% | [11] 25.7% | [12] 27.6% | [14] 72.2% | [15] 39.5% | [16] 20.9% | [17] 64% | [18] 27.8%
active: [2] 1.03% | [3] -34.6% | [5] 7.81% | [9] -51.4% | [13] 9.18% | [19] 3.73%

Oc1c(C(c2ccc(F)cc2)N2CCCCC2)ccc2cncnc12 (configuration not stated)
inactive: [1] 26% | [2] 13.5% | [4] 11.1% | [6] 10.6% | [11] 16.9% | [12] 10% | [13] 11% | [15] 10.9% | [16] 19% | [18] 18.5% | [19] 13.1%
active: [3] 7.45% | [5] 1.52% | [7] -19.7% | [8] -0.545% | [9] 7.17% | [10] -16.6% | [14] 9.03% | [17] -8.07%

Cc1[nH]nc2ccc3nc(-c4ccc5[nH]ncc5c4)c4c(c3c12)CCCC4
active: [3] 6.45% | [10] -15.5% | [15] 6.93% | [17] -10.8% | [19] 3.85%
inactive: [1] 16.2% | [2] 22.1% | [4] 35.8% | [5] 26.4% | [6] 26.5% | [7] 10.4% | [8] 10.1% | [9] 29.6% | [11] 20.2% | [12] 23.2% | [13] 12.8% | [14] 10.3% | [16] 12.5% | [18] 16.8%

COc1ccc(-c2oc(=O)ccc2-c2cc(OC)c(OC)c(OC)c2)cc1F
inactive: [1] 68.2% | [2] 44.4% | [3] 106% | [4] 92.1% | [5] 81.9% | [6] 66.4% | [7] 66.5% | [8] 53.6% | [9] 67.4% | [10] 92.8% | [11] 99.6% | [12] 87.9% | [13] 47.3% | [14] 88.2% | [16] 52.9% | [17] 83.4% | [18] 57.6% | [19] 83.6%

COc1cccc2nc(Nc3cccc(NC(=O)c4ccc(N5CCN(C)CC5)c(C(F)(F)F)c4)c3)ccc12
inactive: [4] 48.4% | [6] 22% | [7] 48.8% | [10] 77.4% | [11] 66.7% | [12] 45.7% | [13] 22.1% | [14] 51.1% | [15] 26.8% | [16] 24.8% | [17] 64.4% | [18] 12.5%
active: [1] -10.4% | [2] -67.7% | [3] -7.68% | [5] -24.6% | [8] -38.4% | [9] -96.7% | [19] -16.6%

COc1ccc(-c2cn(-c3cccc(C(=O)/C=C/c4ccc(O)c(OC)c4)c3)c(=O)[nH]2)cc1
inactive: [4] 67.4% | [6] 20.2% | [7] 22.7% | [8] 40.8% | [10] 30% | [11] 40.8% | [12] 14.2% | [13] 19% | [14] 35.6% | [16] 24.6%
active: [1] 8.88% | [2] -21.6% | [3] 1.36% | [5] 4.66% | [9] -13.9% | [15] -47.8% | [18] 9.57% | [19] 5.6%

C/C=C(\C)C(C(=O)NC1CCCCC1)N(C(=O)C1CCc2cc(F)ccc2O1)c1ccc([N+](=O)[O-])cc1 (configuration not stated)
inactive: [1] 74% | [2] 74.4% | [3] 72.8% | [4] 85.7% | [5] 93.1% | [6] 72.7% | [7] 42.1% | [8] 70.1% | [9] 87.7% | [10] 99.6% | [11] 84.2% | [12] 93.4% | [13] 69.1% | [14] 89.9% | [15] 89.7% | [16] 80.2% | [17] 90.3% | [18] 97.3% | [19] 76.4%

CCN(CC)CCCC(C)Nc1cnc(C(=O)Nc2ccc(Cl)c3cccnc23)cn1 (configuration not stated)
inactive: [3] 41.7% | [4] 49.6% | [6] 39.4% | [10] 57.8% | [11] 66.1% | [12] 31.7% | [13] 23.8% | [14] 57.6% | [16] 23.1% | [17] 54%
active: [1] 3.73% | [2] -49.4% | [5] -35.3% | [7] -3.7% | [8] -52.4% | [9] -83.9% | [15] -54.8% | [18] 5.29% | [19] 2.9%

COc1c(-c2cc(-c3ccc(C)o3)[nH]c(=O)n2)c(O)cc2occc12
inactive: [1] 32.6% | [2] 96% | [3] 50% | [4] 65.9% | [5] 63.5% | [6] 69.4% | [7] 76.8% | [8] 48.1% | [9] 58.2% | [10] 69.6% | [12] 63.6% | [13] 71.5% | [14] 104% | [15] 89.9% | [16] 63.8% | [17] 54.1% | [18] 77.8% | [19] 41.1%

CC(C)c1ccc(Cn2ccc3c4c(N)nc(NC5CC5)nc4ccc32)cc1
active: [1] -80.6% | [2] -76.2% | [3] -94.4% | [4] -85.1% | [5] -95.1% | [6] -82% | [7] -96.1% | [8] -93.1% | [9] -90.2% | [10] -82.6% | [11] -84.2% | [12] -91.5% | [13] -99% | [14] -97.2% | [15] -98.9% | [16] -98.6% | [17] -82.3% | [18] -16.3% | [19] -42.8%

COc1c(C(=O)/C=C/c2ccc(C)o2)c(O)cc2occc12
inactive: [1] 35.9% | [2] 65.2% | [3] 59.8% | [4] 76.5% | [5] 75.4% | [6] 72.2% | [7] 86.6% | [8] 58.6% | [9] 71.2% | [10] 82.2% | [11] 68.6% | [12] 82.6% | [13] 81.2% | [14] 100% | [15] 97.6% | [16] 74.2% | [17] 66.6% | [18] 84.6% | [19] 64%

COc1cc(C)c2c(=O)c3c(oc2c1)C(=O)c1c(O)c(OC)cc(O)c1C3=O
inactive: [2] 68.1% | [4] 20.2% | [5] 10.8% | [8] 22.5% | [11] 32.6% | [12] 16.8% | [14] 23.8% | [16] 12.6% | [17] 89% | [18] 10.4% | [19] 16.3%
active: [1] 5.54% | [3] -13.2% | [6] -8.33% | [7] -43.8% | [9] 3.56% | [10] -25.7% | [13] 0.808% | [15] 0.624%

CN(C)c1ccc(/C=N/Nc2nnc3n2N=C(c2ccc(Cl)cc2)CS3)cc1
inactive: [1] 92.5% | [2] 105% | [3] 96.3% | [4] 89.6% | [5] 95% | [6] 82.1% | [7] 92.1% | [8] 98.6% | [9] 98.8% | [11] 89% | [12] 95% | [13] 74.9% | [14] 92.9% | [15] 99.5% | [16] 96.8% | [18] 86.8% | [19] 66.6%

C=C(C)C1CCC2(C(=O)O)CCC3(C)C(CCC4C5(C)CCC(O)C(C)(C)C5CCC43C)C12 (configuration not stated)
inactive: [1] 26.9% | [8] 50.5% | [10] 25.4% | [12] 26.8% | [13] 21.5% | [14] 12.8% | [15] 24.2% | [19] 11.3%
active: [2] -9.19% | [3] -24.8% | [4] 9.23% | [5] -45.3% | [6] 8.63% | [7] -75.8% | [9] 8.78% | [16] -5.47% | [18] 3.16%
